In PubChem BioAssay AID588675 (Johns Hopkins Ion Channel Center, 2011):
Screen size: about 310,000 compounds; about 1,900 (0.61%) were called active.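 Rule for the calls: active = plate-corrected calcium response at least 3 library SD above typical, normal starting fluorescence, not activating the receptor alone; inactive = the rest.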 The full list was thinned out, with actives kept by preference.

biological target: Mas-related G-protein coupled receptor member X1 (Homo sapiens) (UniProt Q96LB2); assay: allosteric enhancers of human MrgX1 signaling – HEK293 cells, Fluo-4 calcium flux, primary screen (AID 588675); settings: MrgX1-HEK293, Fluo-4 calcium flux, FDSS, at 10 µM; hits give high values;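 note: compound read alongside a low EC10 to EC30 dose of BAM8-22 agonist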;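 for B-score: peak minus trough fluorescence over baseline measured at the second addition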
Sequence (Q96LB2 whole entry, looked up): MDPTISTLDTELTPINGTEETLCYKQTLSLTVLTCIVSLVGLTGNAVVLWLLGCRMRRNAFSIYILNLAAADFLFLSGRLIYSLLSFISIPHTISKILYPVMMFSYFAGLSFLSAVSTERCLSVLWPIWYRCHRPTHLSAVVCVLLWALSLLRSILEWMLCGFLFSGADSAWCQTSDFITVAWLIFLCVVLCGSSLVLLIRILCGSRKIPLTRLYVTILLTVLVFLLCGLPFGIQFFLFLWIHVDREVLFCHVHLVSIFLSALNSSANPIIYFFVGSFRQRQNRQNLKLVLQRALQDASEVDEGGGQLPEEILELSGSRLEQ

SMILES | B-score
CCCCN1C(N)=NC[C@@H]1CC1CCCCC1 | inactive
CCN1CCCC1CNC(=O)c1cc2cc(OC)c(OC)cc2[nH]1 (stereo not given) | inactive
C/C(=N\NS(=O)(=O)c1cccc([N+](=O)[O-])c1)c1cc2ccccc2o1 | 8.87 (active)
C=CCOc1ccccc1NC(=O)CN1C(=O)CNC1=O | inactive
COc1cccc(CN(C)CC(O)COC(c2ccccc2)c2ccccc2C)c1 (stereo not given) | inactive
Cn1c(-c2ccc(F)cc2)cc2onc(-c3ccccc3Cl)c2c1=O | inactive
COc1ccc(NC(=O)c2cc(-c3ccc(C)o3)nc3ccccc23)cc1 | 8.06 (active)
CCC(=O)Nc1nc(C)c(C(=O)Nc2cccc(Cl)c2)s1 | inactive
O=C(ON=C1CCN(S(=O)(=O)c2ccccc2)CC1)c1ccc(Cl)cc1 | inactive
CCOC(=O)N1CCN(C(=O)CSc2nc(C)nc3c2c(=O)n(C)c(=O)n3C)CC1 | inactive
COc1ccccc1CNC(=O)C1CCN(S(=O)(=O)c2ccc3c(c2)OCCO3)CC1 | inactive
CC1CCC(CN2CCN=C2N(C)C)CC1 (stereo not given) | inactive
CCC1=C(OC(=O)N(CC)CC)N2C(=O)OC(=NCC3CC3)[C@]2(C)[C@H]2C1=CC[C@H]1C(=O)N(CC(=O)OC)C(=O)[C@H]12 | inactive
Cc1ccc2c(C)c(C(=O)N(C)Cc3ccncn3)oc2c1C | inactive
CCS(=O)(=O)C1=NSC2=NC(=O)/C(=C\c3ccc(OS(=O)(=O)c4ccccc4)cc3)C(=N)N21 | 24.2 (active)
Nc1cc(OC(=O)c2ccccc2Br)nn1S(=O)(=O)c1ccccc1 | 7.83 (active)
COc1ccc(C(=O)CN2C(=O)NC3(CCc4ccccc43)C2=O)c(OC)c1 (stereo not given) | inactive
COc1ccc(CCNC(=O)c2ccccc2-c2ccccc2C(=O)O)cc1OC | inactive
O=C(CNC(=O)c1ccc(F)cc1)c1ccccc1 | inactive
CCN(CC(=O)Nc1ccccc1OC)C(=O)Cn1cnc2ccccc2c1=O | inactive
CCOc1ccc2nc(/N=C/c3nc(-c4ccccc4)oc3O)sc2c1 | 18.1 (active)
Cc1cccc[n+]1CC(=O)c1ccccc1 | inactive
CCOc1ccc(C2=CC(c3ccccc3)n3ncnc3N2)cc1 (stereo not given) | 7.44 (active)
CC(OC(=O)CNS(=O)(=O)/C=C/c1ccccc1)C(=O)Nc1ccc(S(=O)(=O)N2CCCC2)cc1 (stereo not given) | inactive
Fc1ccccc1/C=C1\CCCC2=C1Nc1ncnn1C2c1ccccc1F (stereo not given) | 7.46 (active)
CCOC(=O)c1cccc(NC(=O)C2CCN(c3ncnc4c3nc3n4CCCCC3)CC2)c1 | inactive
COc1ccccc1OCCOc1ccc(/C=C2\C(=N)N3N=C(C)SC3=NC2=O)cc1 | inactive

SMILES | B-score
COc1cccc(Oc2ccc(N)cc2)c1 | inactive
Cc1ccc2c(=O)oc(N(C)C)nc2c1 | inactive
COc1ccccc1C(=O)NC(=S)NC12CC3CC(CC(C3)C1)C2 | inactive
COC(=O)Cn1c(O)c(N=NC(=O)OC)c2ccccc21 | 7.73 (active)
CCn1nccc1C(=O)Nc1ccc(S(=O)(=O)NC23CC4CC(CC(C4)C2)C3)cc1 | inactive
Cc1ccc(S(=O)(=O)N(C)c2nc3ccccc3n3c(C(C)C)nnc23)cc1 | 6.54 (active)
CC(=O)Nc1cccc(OCC(=O)/C=C2\N(C)c3ccccc3C2(C)C)c1 | 6.96 (active)
Nc1ccc(Oc2ccc(Cl)cc2)cc1 | 6.95 (active)
Cc1c(C(=O)N2CCN(c3ccc(F)cc3)CC2)oc2c1C(=O)CCC2 | 7.4 (active)
O=C(NCC(=O)N1CCCC(C(F)(F)F)C1)c1ccccc1F (stereo not given) | inactive
O=C(Nc1ccc(F)cc1)N1CCN(c2ccc(F)cc2)CC1 | inactive
CCOC(=O)Cc1csc(NC(=O)CN(C)S(=O)(=O)c2ccc3c(c2)CCC(=O)N3)n1 | inactive
O=C(NC1CC1)C1CCCN(C(=O)NC2CCCCC2)C1 (stereo not given) | inactive
Cc1ccc(S(=O)(=O)n2nc(OC(=O)C(C)(C)C)cc2N)cc1 | inactive
CCCN(CCC)C(=O)C1c2ccccc2Oc2ccccc21 | inactive
N#C/C(=C1/CCCN1)c1ccccn1 | inactive
CCCCNS(=O)(=O)c1ccc(S(=O)(=O)n2cnc3ccccc32)cc1 | inactive
COC(=O)c1c(NC(=O)COC(=O)[C@@H](NS(=O)(=O)c2ccccc2)C(C)C)sc2c1CCC2 | inactive
Cc1ccc(OC(=O)c2cc3ccccc3o2)cc1 | 6.5 (active)
Cc1ccc(C2=N/C(=C\c3ccc(OS(=O)(=O)c4ccc(C)cc4)cc3)C(=O)O2)cc1 | inactive
O=C(O)C1=CCCN(CCON=C(c2ccccc2)c2ccccc2)C1 | inactive
Cc1ccc(S(=O)(=O)N2[C@@H](c3ccccc3F)C(C(=O)O)=CC[C@H]2c2ccc(Cl)cc2)cc1 | 15.6 (active)
COc1ccc(-c2ccc(Nc3ccc(S(=O)(=O)N4CCCC4)cc3)nn2)cc1OC | inactive
CC(=O)N1c2ccc(S(=O)(=O)N3CCCC(C(=O)Nc4cccc(Cl)c4)C3)cc2CC1C (stereo not given) | 16.4 (active)
O=C(Oc1ccc(F)cc1)N1CCOCC1 | inactive
N#CCC(=O)NC1CCC(CC2CCC(NC(=O)CC#N)CC2)CC1 (stereo not given) | inactive
Cc1ccc(N/C(N)=N/c2nc(C(F)(F)F)cc(C(F)(F)F)n2)cc1 | 38.3 (active)

SMILES | B-score
COc1cc(OC)c(-n2cc(-c3ccc(Cl)cc3)[nH]c2=O)cc1Cl | inactive
Cc1ccc(C)c(-c2nnc(NC(=O)CS(=O)(=O)c3ccccc3)o2)c1 | inactive
CC(C)N(c1ccccc1)c1ncnc(NCCC(=O)O)c1[N+](=O)[O-] | inactive
CC(C)Nc1nnc(SCC(=O)/C=C2\N(C)c3ccccc3C2(C)C)s1 | inactive
CNC(=O)c1sc(Nc2ccc(OCc3ccccc3)cc2)nc1C | inactive
Cc1nnc(SCC(=O)NC(=O)NC2CCCC2)n1N | inactive
COc1cc(C2/C(=C(\O)c3ccc4c(c3)CC(C)O4)C(=O)C(=O)N2Cc2ccco2)ccc1O (stereo not given) | inactive
COC(=O)Cc1cc(=O)n(-c2nc3ccccc3s2)[nH]1 | 7.64 (active)
O=C(C[C@H]1C(=O)N(c2ccc(F)c(F)c2)C[C@@H]1Cc1ccccc1)Nc1ccccc1 | inactive
CN(C(=O)CCNC(=O)Cn1ccc2ccccc2c1=O)c1ccc(Br)cc1 | inactive
CS(=O)(=O)C1=NN2C(=N)/C(=C\c3ccc(OCCOc4ccccc4)cc3)C(=O)N=C2S1 | inactive
Cc1ccc(S(=O)(=O)N2CCC(C(=O)NCCC3=CCCCC3)CC2)cc1C | inactive
C/C(=N\Nc1ncc(Cl)cc1Cl)c1ccc(S(=O)(=O)NCc2ccco2)cc1 | inactive
CN1CCN(C(=O)c2ccccc2NC(=O)COc2ccccc2Cl)CC1 | inactive
c1ccc(-c2ccc3c(c2)NC(C2Nc4cc(-c5ccccc5)ccc4O2)O3)cc1 (stereo not given) | inactive
Cc1oc2cc3oc(=O)ccc3cc2c1C | inactive
COc1cccc(NS(=O)(=O)c2ccc(-c3coc(C)n3)cc2)c1 | inactive
CC[C@H](C)[C@@H](C(=O)N1CCNCC1)n1cc([C@@H](N)Cc2ccc(O)cc2)nn1 | inactive
O=C(COCc1cc(-c2ccc3c(c2)OCO3)on1)N1CCN(c2cccc(Cl)c2)CC1 | inactive
O=C1CCC(Cc2ccccc2)N1 (stereo not given) | inactive
CCCCn1c(N)c(N(CCOC)C(=O)COc2c(C)cccc2C)c(=O)[nH]c1=O | inactive
CC(C)(C)NC(=O)COC(=O)c1cc(Cl)ccc1[N+](=O)[O-] | inactive
O=C(Oc1ccc(C(=S)N2CCOCC2)cc1)c1ccc(F)cc1 | 12.3 (active)
Cc1ccc(S(=O)(=O)N2[C@@H](c3cccc(Cl)c3)C(C(=O)O)=CC[C@H]2c2ccc(Cl)c(Cl)c2)cc1 | inactive
Cc1ccc(N(C(=O)C(F)(F)F)C(C(=O)NC2CCCCC2)c2ccncc2)cc1C (stereo not given) | inactive
Nc1nc(C23CC4CC(CC(C4)C2)C3)cs1 | 15.8 (active)
COc1cc(Nc2nc3ccc(Cl)cc3n3cnnc23)cc(OC)c1OC | inactive

SMILES | B-score
NC(=O)[C@H]1CC2(CC(c3cccc(NC(=O)[C@H]4CCC(=O)N4)c3)=NO2)CN1C(=O)c1ccccc1C(=O)c1ccccc1 (stereo not given in full) | inactive
Cc1ccc(S(=O)(=O)N(C)c2ccc(OCC(=O)OCC(=O)N(CC#N)c3ccccc3)cc2)cc1 | inactive
O=C(Cc1ccc(S(=O)(=O)N2CCCC2)s1)NC1CCCCCC1 | inactive
COc1cccc(-c2cnc(OC(C)(C)C)nc2OC(C)(C)C)c1 | 6.93 (active)
Cc1c(Cl)cccc1NC(=S)N(Cc1ccccc1)Cc1cccnc1 | inactive
CCn1c(C)nc2c1C(=O)c1ccccc1C2=O | 6.92 (active)
S=C(NCCC1=CCCCC1)Nc1ccccc1 | inactive
Nc1nc(SC23CC4CC(CC(C4)C2)C3)ns1 | inactive
COc1cccc(-c2nnc(NC(=O)c3ccc(S(=O)(=O)N(CC(C)C)CC(C)C)cc3)o2)c1 | inactive
CCCC1C(=O)N2C(N(C)C)=Nc3ccc(C)cc3N2C1=O (stereo not given) | inactive
CCOc1cc(/C=C(\C#N)c2nc(-c3cccs3)c(NC(C)=O)s2)ccc1O | inactive
O=C(c1cc(-c2ccc(F)cc2)on1)N1CCN(c2ccc(F)cc2)CC1 | inactive
Cc1cc(S(=O)(=O)NC2CCCC2)ccc1-n1cnnn1 | inactive
Cc1cc(C)cc(Oc2nc3c(C)cccn3c(=O)c2/C=C(\C#N)C(=O)NC2CCS(=O)(=O)C2)c1 (stereo not given) | inactive
Oc1c(Br)cc(/C=N/NC(=S)NCC2CCCO2)cc1Br (stereo not given) | 6.64 (active)
O=[N+]([O-])c1ccc2oc(-c3cccc(O)c3)nc2c1 | inactive
CCCC(=O)OCC(=O)Nc1cc(Cl)ccc1[N+](=O)[O-] | 9.84 (active)
Cc1coc2c(O)cc3c(c12)OC1(N2CCCCC2)C(=O)NCCCC31 (stereo not given) | inactive
Cc1ccc(CN(Cc2cccnc2)C(=S)Nc2cccc(Cl)c2C)cc1 | inactive
CC(=O)N1c2ccc(S(=O)(=O)N(C)CC(=O)N(C)Cc3ccccc3)cc2CC1C (stereo not given) | inactive
CC(C)OC(=O)c1ccc(COc2ccc3ccc(=O)oc3c2)o1 | inactive
CCN(CC(=O)Nc1c(F)cccc1F)C(=O)c1ccc(Sc2nncn2C)c([N+](=O)[O-])c1 | inactive
C/C(=N\NC(=O)CC(C)C)c1c(C(F)(F)F)[nH]n(-c2nc3ccccc3s2)c1=O | inactive
COc1ccccc1CCNS(=O)(=O)c1cn(C)nc1C | inactive
